Each structure is given as a SMILES string. Activity calls are given as the source filed them. How the source made its calls: active means hit-call score of the fitted dose curve at least 0.9, where 1 is the maximum; inactive means score below 0.9.

Read-out in test [1]: Cytochrome P450 (CYP1A1), CYP1A1 (gene 1543)
In words: LTEA_HepaRG_CYP1A1: Life Technologies and Expression Analysis (LTEA) Assay for Cytochrome P450 (CYP1A1) using HepaRG (AID 2283454). The following applies: mRNA level, 48 h; actives raise or lower the signal. The gist of the method:
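Differentiated human HepaRG cells, after 48 h plating, exposed in duplicate for 48 h in serum-free induction medium to 8 half-log concentrations up to 100 uM in 0.5% DMSO. CYP1A1 mRNA by qRT-PCR, normalized to ACTB/GAPDH/POLR2A; bidirectional fit versus DMSO.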

Read-out in test [2]: CFLAR gene, CFLAR (gene 8837)
In words: LTEA_HepaRG_CFLAR: Life Technologies and Expression Analysis (LTEA) Assay for CFLAR gene using HepaRG (AID 2283455). The note with it: mRNA level, 48 h; actives raise or lower the signal. The gist of the method:
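HepaRG, 48 h exposure, 8-pt conc-response (100 uM top, half-log), 0.5% DMSO vehicle, duplicates. CFLAR expression by qRT-PCR; ACTB/GAPDH/POLR2A normalization; gain or loss fit vs DMSO baseline.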

Read-out in test [3]: Forkhead box O1 (FOXO1), FOXO1 (gene 2308)
In words: LTEA_HepaRG_FOXO1: Life Technologies and Expression Analysis (LTEA) Assay for Forkhead box O1 (FOXO1) using HepaRG (AID 2283456). The note with it: mRNA level, 48 h; actives raise or lower the signal. The gist of the method: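 Readout is FOXO1 transcript level by multiplexed qRT-PCR against three housekeeping genes, curve-fitted in both directions relative to 0.5% DMSO vehicle. Human HepaRG cultures received chemicals for 48 h, up to 100 uM in half-log steps.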

Read-out in test [4]: growth arrest and DNA damage 45 (GADD45A), GADD45A (gene 1647)
As to the kind of experiment: LTEA_HepaRG_GADD45A: Life Technologies and Expression Analysis (LTEA) Assay for growth arrest and DNA damage 45 (GADD45A) using HepaRG (AID 2283458). The following applies: mRNA level, 48 h; actives raise or lower the signal. Put shortly: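 Cells plated and cultured 48 h, switched to serum-free induction medium, then dosed for 48 h (100 uM top, half-log dilutions, 0.5% DMSO). RNA was isolated and transcript measured by Fluidigm qRT-PCR.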

Read-out in test [5]: Forkhead box O3 (FOXO3), FOXO3 (gene 2309)
In words: LTEA_HepaRG_FOXO3: Life Technologies and Expression Analysis (LTEA) Assay for Forkhead box O3 (FOXO3) using HepaRG (AID 2283459). The following applies: mRNA level, 48 h; actives raise or lower the signal. Put shortly: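 HepaRG, 48 h post-dose; 8 conc., half-log from 100 uM, 0.5% DMSO, duplicates; serum-free induction medium. Readout: FOXO3 mRNA, TaqMan qRT-PCR, housekeeping-normalized. Bidirectional curve fit vs DMSO baseline.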

Read-out in test [6]: ABC Transporter (ABCB1), ABCB1 (gene 5243)
In words: LTEA_HepaRG_ABCB1: Life Technologies and Expression Analysis (LTEA) Assay for ABC Transporter (ABCB1) using HepaRG (AID 2283460). The note with it: mRNA level, 48 h; actives raise or lower the signal. Put shortly: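 Expression of ABCB1 was quantified by qRT-PCR against three housekeeping genes after human HepaRG cultures received test chemicals for 48 hours. Concentrations spanned eight half-log steps topping at 100 uM in 0.5% DMSO; gain or loss of signal was fitted relative to vehicle.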

Read-out in test [7]: growth arrest and DNA damage 45 (GADD45B), GADD45B (gene 4616)
As to the kind of experiment: LTEA_HepaRG_GADD45B: Life Technologies and Expression Analysis (LTEA) Assay for growth arrest and DNA damage 45 (GADD45B) using HepaRG (AID 2283461). The following applies: mRNA level, 48 h; actives raise or lower the signal. Put shortly:
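Differentiated human HepaRG cells in serum-free induction medium exposed 48 h in duplicate to eight concentrations, top 100 uM, half-log steps, 0.5% DMSO. GADD45B mRNA by TaqMan qRT-PCR, normalized to ACTB, GAPDH, POLR2A; bidirectional fit versus DMSO.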

Read-out in test [8]: ABC Transporter (ABCC3), ABCC3 (gene 8714)
As to the kind of experiment: LTEA_HepaRG_ABCC3: Life Technologies and Expression Analysis (LTEA) Assay for ABC Transporter (ABCC3) using HepaRG (AID 2283462). The note with it: mRNA level, 48 h; actives raise or lower the signal. The gist of the method: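 Differentiated human HepaRG cells exposed 48 h in serum-free induction medium, 0.5% DMSO vehicle, 8-point half-log series to 100 uM in duplicate. ABCC3 mRNA by qRT-PCR, normalised to ACTB, GAPDH, POLR2A; bidirectional fit vs DMSO.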

Read-out in test [9]: ABC Transporter (ABCB11), ABCB11 (gene 8647)
As to the kind of experiment: LTEA_HepaRG_ABCB11: Life Technologies and Expression Analysis (LTEA) Assay for ABC Transporter (ABCB11) using HepaRG (AID 2283463). The note with it: mRNA level, 48 h; actives raise or lower the signal. Put shortly:
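ABCB11 transcript levels are read by Fluidigm TaqMan qRT-PCR after 48 h chemical treatment of human HepaRG cells. Concentrations span 100 uM downward in half-log steps with 0.5% DMSO; gain or loss is fitted against DMSO controls.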

Read-out in test [10]: ABC Transporter (ABCC2), ABCC2 (gene 1244)
As to the kind of experiment: LTEA_HepaRG_ABCC2: Life Technologies and Expression Analysis (LTEA) Assay for ABC Transporter (ABCC2) using HepaRG (AID 2283464). The following applies: mRNA level, 48 h; actives raise or lower the signal. The gist of the method: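 Differentiated HepaRG cells in serum-free induction medium exposed 48 h to eight half-log concentrations up to 100 uM, 0.5% DMSO, in duplicate. ABCC2 mRNA measured by qRT-PCR (TaqMan, Fluidigm), normalized to ACTB, GAPDH and POLR2A. Fitted in both directions against DMSO.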

Read-out in test [11]: Broad substrate specificity ATP-binding cassette transporter ABCG2 (Homo sapiens) (UniProt Q9UNQ0)
In words: LTEA_HepaRG_ABCG2: Life Technologies and Expression Analysis (LTEA) Assay for ABC Transporter (ABCG2) using HepaRG (AID 2283465). The following applies: mRNA level, 48 h; actives raise or lower the signal. Put shortly:
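Read-out is ABCG2 mRNA induction or loss quantified by qRT-PCR after 48 h chemical treatment of human HepaRG cells, normalized to three housekeeping genes. Concentrations reached 100 uM top in half-log steps; fitting was bidirectional against 0.5% DMSO.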

Read-out in test [12]: ATP-citrate lyase (ACLY), ACLY (gene 47)
In words: LTEA_HepaRG_ACLY: Life Technologies and Expression Analysis (LTEA) Assay for ATP-citrate lyase (ACLY) using HepaRG (AID 2283466). The following applies: mRNA level, 48 h; actives raise or lower the signal. The gist of the method: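 HepaRG, 48 h exposure, 8-pt half-log dilutions (top 100 uM), 0.5% DMSO. Readout: ACLY mRNA, TaqMan qRT-PCR, housekeeping-normalized (ACTB/GAPDH/POLR2A). Bidirectional curve fit vs DMSO.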

Read-out in test [13]: Peroxisomal acyl-coenzyme A oxidase 1 (ACOX1) gene, ACOX1 (gene 51)
In words: LTEA_HepaRG_ACOX1: Life Technologies and Expression Analysis (LTEA) Assay for Peroxisomal acyl-coenzyme A oxidase 1 (ACOX1) gene using HepaRG (AID 2283467). The following applies: mRNA level, 48 h; actives raise or lower the signal. The gist of the method: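 Measured by qRT-PCR against three housekeeping genes: ACOX1 transcript change in human HepaRG cells after 48 h dosing. Concentrations ran up to 100 uM in half-log steps. Curves were fitted bidirectionally relative to 0.5% DMSO.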

Read-out in test [14]: Alkaline Phosphatase, Placental (ALPP) gene, ALPP (gene 250)
In words: LTEA_HepaRG_ALPP: Life Technologies and Expression Analysis (LTEA) Assay for Alkaline Phosphatase, Placental (ALPP) gene using HepaRG (AID 2283468). The following applies: mRNA level, 48 h; actives raise or lower the signal. Put shortly: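 HepaRG cells plated 48 h, then exposed in duplicate for 48 h in serum-free induction medium to 8-point half-log series from 100 uM in 0.5% DMSO. ALPP mRNA by TaqMan qRT-PCR, normalized to ACTB/GAPDH/POLR2A; bidirectional fit versus DMSO.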

Read-out in test [15]: Bcl-2 (BAD) gene, BAD (gene 572)
In words: LTEA_HepaRG_BAD: Life Technologies and Expression Analysis (LTEA) Assay for Bcl-2 (BAD) gene using HepaRG (AID 2283469). The note with it: mRNA level, 48 h; actives raise or lower the signal. Put shortly:
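BAD transcript change, measured by qRT-PCR against three housekeeping genes and fitted in both directions relative to 0.5% DMSO, after 48 h chemical treatment of human HepaRG liver cells at concentrations up to 100 uM.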

Read-out in test [16]: Bcl-2 (BAX) gene, BAX (gene 581)
In words: LTEA_HepaRG_BAX: Life Technologies and Expression Analysis (LTEA) Assay for Bcl-2 (BAX) gene using HepaRG (AID 2283470). The following applies: mRNA level, 48 h; actives raise or lower the signal. Put shortly: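 HepaRG (human liver), 48 h exposure, duplicate wells. 8-pt curve, half-log from 100 uM, 0.5% DMSO. BAX transcript by TaqMan qRT-PCR; ACTB/GAPDH/POLR2A normalization; gain or loss vs DMSO baseline.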

Read-out in test [17]: Alpha-fetoprotein (AFP) gene, AFP (gene 174)
In words: LTEA_HepaRG_AFP: Life Technologies and Expression Analysis (LTEA) Assay for Alpha-fetoprotein (AFP) gene using HepaRG (AID 2283472). The note with it: mRNA level, 48 h; actives raise or lower the signal. The gist of the method:
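HepaRG, single lot; 48 h post-plating -> serum-free induction medium; cpd 8-pt, 100 uM top, half-log, 0.5% DMSO, duplicate, 48 h. RNA -> qRT-PCR AFP, norm ACTB/GAPDH/POLR2A. Bidirectional fit vs DMSO.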

Read-out in test [18]: flavin-containing dimethylaniline monooxygenases 3 (FMO3), FMO3 (gene 2328)
In words: LTEA_HepaRG_FMO3: Life Technologies and Expression Analysis (LTEA) Assay for flavin-containing dimethylaniline monooxygenases 3 (FMO3) using HepaRG (AID 2283453). The following applies: mRNA level, 48 h; actives raise or lower the signal. Put shortly: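 Differentiated HepaRG cells in serum-free induction medium, exposed 48 h in duplicate to 8 half-log concentrations up to 100 uM in 0.5% DMSO. FMO3 mRNA by qRT-PCR, normalized to ACTB, GAPDH, POLR2A; bidirectional fit vs DMSO.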

Read-out in test [19]: adenosine kinase (ADK) gene, ADK (gene 132)
In words: LTEA_HepaRG_ADK: Life Technologies and Expression Analysis (LTEA) Assay for adenosine kinase (ADK) gene using HepaRG (AID 2283471). The note with it: mRNA level, 48 h; actives raise or lower the signal. Put shortly: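 ADK expression quantified by qRT-PCR, normalised to three housekeeping genes, after 48 h exposure of HepaRG cells to eight concentrations (top 100 uM, half-log steps, duplicate, 0.5% DMSO). Up- or down-regulation fitted relative to vehicle.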

Test [20] in a line: CEETOX_H295R_TESTO: CeeTox H295R High-throughput Steroidogenesis Assay for Testosterone (TESTO) (AID 2283457). The note with it: actives raise or lower the signal. Put shortly:
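H295R adrenal cells, passage ≤10, exposed to chemicals for 48 h. Testosterone in medium measured by MTBE extraction and HPLC-MS/MS against a 7-point standard curve. Bidirectional fit versus DMSO; MTT viability checked in the same wells.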

Chain of Broad substrate specificity ATP-binding cassette transporter ABCG2 (Homo sapiens) (Q9UNQ0 whole entry, looked up): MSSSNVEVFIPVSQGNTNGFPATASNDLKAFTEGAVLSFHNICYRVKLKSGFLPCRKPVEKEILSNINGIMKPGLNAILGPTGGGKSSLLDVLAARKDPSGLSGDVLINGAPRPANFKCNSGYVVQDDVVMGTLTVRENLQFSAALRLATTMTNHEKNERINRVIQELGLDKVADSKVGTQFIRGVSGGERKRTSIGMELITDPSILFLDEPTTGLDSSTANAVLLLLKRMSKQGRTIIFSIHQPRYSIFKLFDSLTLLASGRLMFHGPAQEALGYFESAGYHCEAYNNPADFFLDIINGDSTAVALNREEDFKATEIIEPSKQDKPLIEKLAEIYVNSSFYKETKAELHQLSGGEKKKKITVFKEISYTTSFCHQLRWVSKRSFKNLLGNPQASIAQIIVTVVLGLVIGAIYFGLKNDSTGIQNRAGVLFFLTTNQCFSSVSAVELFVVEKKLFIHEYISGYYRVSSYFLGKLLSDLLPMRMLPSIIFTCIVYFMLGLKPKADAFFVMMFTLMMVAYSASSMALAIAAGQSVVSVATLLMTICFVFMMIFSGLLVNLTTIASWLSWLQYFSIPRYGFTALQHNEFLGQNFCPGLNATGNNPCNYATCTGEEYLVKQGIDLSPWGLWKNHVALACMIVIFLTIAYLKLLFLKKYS

One may read the AC50 as the midpoint of the concentration-response curve, whichever way the signal moves. In the case of `O=C(O)C1C2CCC(O2)C1C(=O)O` (centres undefined), the AC50 in test [1] is 82.6 µM (active); in test [5], 37.4 µM (active); in test [9] it was 77.9 µM (active); in [11], 14.2 µM (active); in test [14], 20.1 µM (active); in test [17], 75.3 µM (active). In addition, the compound was called inactive in [2], in test [3], in test [4], in test [6], in test [7] and in [8]. Also, the compound was called inactive in test [10], in [12], in test [13], in [15] and in test [16].
Regarding `CCN(CC)N=O`, the outcome in test [18], in test [2], in test [3], in [4], in test [5] and in test [8] was inactive. For the same compound, the result in test [9], in test [10], in [11], in test [12], in test [14] and in test [15] was inactive. Besides, the compound was called inactive in test [19] and in [17]. The AC50 in test [1] was 76.5 µM (active).
Regarding `CC(C)(O)c1cnn2c(-c3ccc(F)c(-c4c(F)cccc4C#N)c3)cnc2n1`, the AC50 is 11.9 µM (active) in [1]; 0.438 µM (active) in test [6]; 13.1 µM (active) in test [9]; 0.304 µM (active) in test [10]; 0.00316 µM (active) in test [13]; 12.7 µM (active) in test [17]. The outcome in test [2], in test [3], in [20], in test [4], in test [5] and in test [7] was inactive. Also, the compound was classed as inactive in [8], in test [11], in test [12], in test [14] and in test [15].
Turning to `c1ccc(N=Nc2ccccc2)cc1`, the AC50 in test [1] was 36.6 µM (active). The compound was classed as inactive in test [2], in test [3], in test [4], in test [5], in [6] and in [8]. The compound was classed as inactive in test [9], in test [10], in test [11], in test [12], in [14] and in test [15]. Moreover, the outcome in test [16] and in test [17] was inactive.

The values are drawn from PubChem BioAssay (EPA / NIEHS).
